Shown are actives, neighbours in structure and some others; about 2.2% of the full set was active somewhere.
M1 antag – human CHRM1 antagonism. inhibition, % at 3 µM. P11229. CHO-K1 hM1, Fluo-8 calcium fluorescence, ACh EC80 antagonist. 360,000 tested, 1.3% active;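 active = percent inhibition above its own plate's cutoff, namely the mean of that plate's compound wells plus 3 SD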;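 also: peak over basal fluorescence ratio during 140 s after agonist addition; 0% = ACh EC80 plus DMSO and 100% = DMSO alone without agonist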
CHRM1 agonist – agonists of human M1 muscarinic receptor; P11229; CHO-K1 hM1, Fluo-8 calcium fluorescence, agonist mode; 0% DMSO, 100% acetylcholine EC100; activation, % at 3 µM; 360,000 tested, 0.33% active; AID 588814;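 active = activation above the run's mean compound activation plus 3 SD, cut at about 16% in these data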;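 also: peak over basal fluorescence ratio within a 140 s kinetic read after compound addition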
CHRM4 agonist – agonists of human muscarinic M4 receptor (CHRM4); P08173; CHO-K1 hM4/Gqi5, Fluo-8 calcium fluorescence; vehicle 0%, full acetylcholine response 100%; activation, % at 3 µM; 360,000 tested, 0.14% active; AID 624127;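 active = activation above the run mean over all test wells plus 3 SD, cut at about 32% in these data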;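 also: peak over basal fluorescence ratio per well then scaled between controls; 0% = DMSO wells and 100% = acetylcholine at EC100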
Target sequence (P08173 whole entry, looked up): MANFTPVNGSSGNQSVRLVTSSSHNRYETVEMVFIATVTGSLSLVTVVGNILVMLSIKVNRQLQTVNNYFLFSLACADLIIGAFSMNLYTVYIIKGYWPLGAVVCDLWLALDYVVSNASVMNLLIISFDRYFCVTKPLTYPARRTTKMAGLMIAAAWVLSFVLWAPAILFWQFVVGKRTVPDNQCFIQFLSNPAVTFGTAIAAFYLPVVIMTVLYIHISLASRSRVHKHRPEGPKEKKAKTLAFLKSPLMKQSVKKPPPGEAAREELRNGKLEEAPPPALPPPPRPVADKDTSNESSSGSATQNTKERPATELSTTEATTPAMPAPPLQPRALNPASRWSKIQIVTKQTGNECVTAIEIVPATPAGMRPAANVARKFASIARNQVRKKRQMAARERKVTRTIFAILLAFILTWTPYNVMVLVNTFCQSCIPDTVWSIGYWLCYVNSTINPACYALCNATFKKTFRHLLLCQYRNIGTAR
CHRM4 PAM – potentiates acetylcholine response at human M4 receptor. activation, % at 3 µM. CHO-K1 hM4/Gqi5, Fluo-8 calcium fluorescence, ACh EC20; 0% = ACh EC20, 100% = maximal ACh. 360,000 tested, 0.4% active. P08173. AID 624126;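 active = activation above its plate's cutoff, the mean activation of sample wells plus 3 SD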
CHRM4 antagonist – CHRM4 antagonism in calcium assay; CHO-hM4 cells, ACh EC80, Fluo-8 calcium fluorescence; inhibition, % at 3 µM; 360,000 tested, 0.73% active;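 active = inhibition above its plate's cutoff, the mean inhibition of sample wells plus 3 SD, cut at about 27% in these data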;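 also: 0% = acetylcholine EC80 with DMSO and 100% = DMSO without agonist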
M1 PAM – potentiates human M1 receptor response to acetylcholine; AID 588819; CHO-K1 hM1, Fluo-8 calcium fluorescence, ACh EC20; 0% = ACh EC20, 100% = maximal ACh; 360,000 tested, 0.088% active; activation, % at 3 µM; in the data active = activation above about 19%, passing the limit was not always enough
An asterisk follows results filed as active; x = no result shown; ! = not active in a repeat.

SMILES	M1 antag	CHRM1 agonist	CHRM4 agonist	CHRM4 PAM	CHRM4 antagonist	M1 PAM
CCNS(=O)(=O)c1ccc(CCC(=O)Nc2ccccc2C(=O)OC)cc1	-11	-6	1	-4	-5	8
O=C(Cn1ccc2ccccc2c1=O)NCCC(=O)N1CCN(c2cccc(Cl)c2)CC1	-2	-2	10	-3	-11	4
CC(C)CC(=O)Nc1ccnn1C1CCN(C(=O)c2ccccc2F)CC1	-4	-3	1	-3	-7	5
O=C(NC1CCCC1)c1noc2c1CCCCC2	37*	-4	0	-2	-2	-19
NCCCCCc1nnc(SCc2ccc(Cl)c(Cl)c2)o1	48*	-7	3	-31	67*	-27
O=C(CN1CCN(S(=O)(=O)N2CCCCC2)CC1)Nc1cc(Cl)cc(Cl)c1	1	-3	4	-4	4	0
Cc1nn(S(=O)(=O)c2ccccc2)c(C)c1Sc1ccc([N+](=O)[O-])cc1	13	-4	1	-15	9	-14
Cc1ccc(S(=O)(=O)Nc2cccc3cccnc23)cc1	7	-3	3	-5	32*	5
CC(C)CC1Nc2ncnc(N3CCN(c4ccccn4)CC3)c2N(Cc2ccc(Br)cc2)C1=O (configuration not stated)	40*!	-12	2	-5	-18	-25
Cc1sc2nc(CSCC(=O)Nc3ccccc3C#N)[nH]c(=O)c2c1C	-7	-5	1	38*	-6	11
CCN(CC)CCOC(=O)C1c2ccccc2Oc2ccccc21	99*	-9	1	-33	98*	-22
CC(C)(C)NC(=O)C(=O)NNC(=O)c1cccc(Br)c1	-14	-3	1	-2	-2	10
CCN(CC)CC#CCC(O)(c1ccccc1)c1ccccc1	93*	-7	4	-25	32*	-25
COC(=O)[C@@H](NC(=O)c1ccccc1OC1CCN(S(C)(=O)=O)CC1)C(C)C	62*	-6	0	-13	20	-28
C=C(C)C(=O)OCC(O)COc1ccc(C(C)(C)c2ccc(OCC(O)COC(=O)C(=C)C)cc2)cc1 (configuration not stated)	0	4	26	-14	32*	-11
CSc1ccccc1C(=O)N1CCN(S(=O)(=O)c2sc(C(=O)O)c(C)c2C(=O)O)CC1	8	-3	1	5	-2	-2
CN(C)c1ccc(/C=N/n2c(-c3ccccc3Br)n[nH]c2=S)cc1	32*	-6	5	-45	1	-25
Cc1cc(C(=O)c2ccccc2)c(NC(=O)CCl)s1	3	-7	-1	0	2	-1
Cc1cc2cc3c(cc2nc1SCC(=O)OC(C)C)OCO3	-27	-2	1	24*	-8	2
COc1ccc(S(=O)(=O)NCC2CCCO2)c(Cl)c1Cl (configuration not stated)	-16	-1	1	-4	-3	17
O=C(Cc1n[nH]c(=O)c2ccccc12)OCC(=O)c1ccc2c(c1)OCCO2	-9	-2	5	6	-4	10
CCC(=O)Nc1nnc(SCCOC)s1	5	-2	0	2	4	2
CCn1c(Cc2ccccc2)n[nH]c1=S	-11	-5	1	-3	1	5
CCNC(=O)COC(=O)c1cc(-c2ccc(OC)cc2)nc2ccccc12	14*	-3	7	-11	0	-9
O=C(NCc1ccccc1)C1CCCN(c2ncnc3c2nc2n3CCCCC2)C1 (configuration not stated)	1	-3	5	-6	-7	6
SMILES	M1 antag	CHRM1 agonist	CHRM4 agonist	CHRM4 PAM	CHRM4 antagonist	M1 PAM
Cc1nn(S(=O)(=O)c2cccs2)c(C)c1Sc1ccc([N+](=O)[O-])cc1	28*	-4	5	-13	7	-19
O=C(Cc1ccccc1)N/N=C/c1cc(Br)c(Br)o1	-2	-2	-1	28*	-9	-3
CN(C)Cc1csc(NC(=O)Nc2ccccc2-c2ccccc2)n1	28*	-8	7	-3	-10	-20
Nc1nc(NCCCN2CCOCC2)nc(NCc2ccccc2)c1[N+](=O)[O-]	66*	-6	2	-12	-9	-27
Cc1ccc(C)c(S(=O)(=O)N2CCN(C(=O)CCNS(=O)(=O)c3ccc(C)c(C)c3)CC2)c1	9	-4	20	-12	-3	-8
O=C(NCc1ccccc1)C(c1ccccc1)N(Cc1cccs1)C(=O)c1cnccn1 (configuration not stated)	43*	1	17	-19	23	-7
COc1ccc(NC(=O)CN(C)C(=O)c2cc(-c3ccncc3)nc3ccccc23)cc1	12	-1	18	-10	7	-4
CN1C[C@@H]2C(c3ccc(Cl)nc3)C3(c4ccc(C#N)cc4)CC2(C3)[C@H]1c1ccccc1 (some centres not stated)	55*	-13	4	-14	14	-38
Cc1ccc(CNC(=O)COC(=O)c2ccc(Br)cc2)cc1	-7	-6	0	1	3	2
CN(C)CCCN(C(=O)c1ccco1)c1nc2c(F)cc(F)cc2s1	3	7	2	-4	4	2
CCOC(=O)c1ccc(NC(=O)Nc2nc3ccccc3s2)cc1	-4	2	1	-15	61*	6
COc1ccc(Cl)cc1NC(=O)CN(C)C(=O)c1cc(-c2ccncc2)nc2ccccc12	23	-2	33*	-14	13	-8
CCCCCCSc1ccc([C@H]2N[C@@](C)(C(=O)OC)[C@H]3C(=O)N(C)C(=O)[C@@H]23)cc1	36*	-5	8	-5	21	-18
CN(CC(=O)Nc1ccc(C(N)=O)cc1)CC(=O)Nc1ccccc1Br	-7	4	3	-13	0	5
CCOC(=O)[C@@H]1[C@H]2COc3cc(OC)ccc3[C@@H]2N2C(=O)N(c3ccc(C(F)(F)F)cc3)C(=O)[C@@]12C	-2	-7	0	-3	3	3
COc1cc(Cl)c(C)cc1NC(=O)COc1cc(C)nc(C(C)C)n1	-2	-3	1	33*	3	3
CC(=O)Nc1ccc(Sc2ccc([N+](=O)[O-])o2)cc1	-3	-3	0	5	4	3
COc1ccc(NC(=O)CS(=O)CC(=O)Nc2ccc(OC)c(OC)c2)cc1 (configuration not stated)	-4	-4	1	30*	-4	6
O=C(c1ncc[nH]1)c1ccco1	-3	-2	0	2	5	-1
O=C(c1ccccc1)C(c1ccccc1)c1ccccc1	1	-5	-2	6	-11	0
COC(=O)c1ccc(C2C(C#N)=C(C)NC3=C2C(=O)CC(C)(C)C3)cc1 (configuration not stated)	-13	-4	1	7	-14	6

Screening data (PubChem)
